HP1b chromo inh – HTS for Inhibitors of HP1-beta Chromodomain Interactions with Methylated Histone Tails. Chromobox protein homolog 1 (Homo sapiens), P83916. AlphaScreen HP1-beta / biotin-H3K9me3 peptide binding. Potency, µM (top dose mostly 114 µM), for inactives: at the highest dose activity change, negative = inhibition, most hits filed as inhibitors. 0.56% of 390,000 active. AID 540317, 2011; also: nearly all actives have a fitted effect of over 70% in size
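HP1-beta protein (50 nM final) preincubated 30 min at room temperature with biotinylated H3(1-18)K9me3 peptide (50 nM) in PBS pH 7.4, 0.01% Tween-20, then compound added for 30 min. AlphaScreen streptavidin donor/nickel chelate acceptor beads (10 ug/mL final), 30 min dark, luminescence read.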
G9a inh – qHTS Assay for Inhibitors of Histone Lysine Methyltransferase G9a | G9a H3K9 monomethylation, AlphaScreen, 2 h | 8.8% of 350,000 active | AID 504332, 2011 | Potency, µM (series often up to 102 µM), inactives show top-dose activity, negative = inhibition, hits mostly inhibitors | Histone-lysine N-methyltransferase EHMT2 (Homo sapiens), Q96KQ7; also: % is scaled to controls: 0 for no effect and ±100 for the full control effect; nearly all actives have a fitted effect of over 75% in size
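Using a bead-based AlphaScreen, monomethylated H3K9 product from 2 h room-temperature reactions (G9a 20 nM, peptide 500 nM, SAM 20 uM) was detected with 0.5 ug/mL rabbit anti-H3K9me1 antibody.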
BAZ2B block – qHTS Assay for Inhibitors of BAZ2B. AlphaScreen BAZ2B-H3K14Ac peptide displacement. Potency, µM (series often up to 114 µM), inactives show top-dose activity change, negative = inhibition, usual class: inhibitors. 4.4% of 360,000 active. AID 504333, 2011; also: % is scaled to controls: 0 for no effect and ±100 for the full control effect; nearly all actives have a fitted effect of over 60% in size
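AlphaScreen luminescence quantifies BAZ2B engagement of H3K14Ac peptide; the protein and biotinylated peptide are both at 50 nM final, buffer PBS pH 7.4 with 0.01% Tween-20, all steps at room temperature.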
JMJD2A Tudor inh – qHTS Assay for Inhibitors of JMJD2A-Tudor Domain | AlphaScreen JMJD2A-Tudor / H3K4me3 peptide binding | Potency, µM (doses to about 114 µM), for inactives: at the top dose activity change, negative = inhibition, most hits filed as inhibitors | Lysine-specific demethylase 4A (Homo sapiens), O75164 | 4.4% of 390,000 active; also: % is scaled to controls: 0 for no effect and ±100 for the full control effect; nearly all actives have a fitted effect of over 50% in size
L3MBTL1 block – qHTS Assay for the Inhibitors of L3MBTL1; AlphaScreen L3MBTL1–H3K9me1 peptide binding; Potency, µM (titrated, usually from 57.1 µM), for inactives: at the top dose activity, negative = inhibition, hits mostly inhibitors; 0.66% of 230,000 active; also: % is scaled to controls: 0 for no effect and ±100 for the full control effect; nearly all actives have a fitted effect of over 60% in size
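L3MBTL1 50 nM + b-AHA-H3(1-15)K9me1 75 nM, 30 min RT; compound added, 30 min RT; streptavidin donor/Ni-chelate acceptor beads 10 ug/mL each final, 30 min RT dark; AlphaScreen read.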
* hit, by the source's call; ? = inconclusive; / = no result given; [ ] = dose if it differs, or a comment. Hits are enriched below; roughly 11% of the tested compounds scored in any of these assays. Calls follow the shape of the dose curve; as a rule, active = well fitted inhibition curve with a large enough effect; inconclusive = small, poorly fitted or top-dose-only effect; inactive = no such curve, though single readings can be large or run the other way. Potency is read from the fitted curve at half-maximal effect.

SMILES | HP1b chromo inh | G9a inh | BAZ2B block | JMJD2A Tudor inh | L3MBTL1 block
CN(C)c1ccc(N/C=C/C(=O)C(C)(C)C)cc1 | -54% | ? | 40µM* | 50µM* | /
O=C(O)c1ccc(-c2nc(-c3ccccc3)c(-c3ccccc3)[nH]2)cc1 | 40µM* | -2%[59 µM] | ? | 79µM* | -6%
COc1ccc(-n2c(SC)nc3sc4c(c3c2=O)CCN(C)C4)cc1 | 25% | ? | -30% | -24% | /
NC(=O)c1ccc(OCc2ccccc2)nc1 | 13% | / | / | -10% | /
CCOC(=O)C1=C(C)N=c2s/c(=C\c3ccc(OCC(=O)O)cc3)c(=O)n2C1c1ccccc1OC (centres undefined) | -19% | -35%[2.33 µM] | 79µM* | 89µM* | /
N#Cc1nc(NCC(F)F)c2ncn(-c3cccc(Cl)c3)c2n1 | / | / | / | -3% | /
Cc1cc(C)c(-c2n[nH]c3c2C(c2ccccc2F)N(Cc2ccco2)C3=O)c(O)c1 (centres undefined) | 19% | 28%[59 µM] | ? | -31% | /
O=C(CCCCC(=O)NNC(=O)COc1ccccc1)NNC(=O)COc1ccccc1 | 21% | 35µM* | -19% | -5% | /
c1ccc(N/N=C(\Cc2nc3ccccc3[nH]2)c2ccccc2)cc1 | -18% | 1.4µM* | ? | ? | -7%
CC(C)c1ccc(S(=O)(=O)/N=C2\C=C(NS(=O)(=O)c3ccccc3)C(=O)c3ccccc32)cc1 | 20µM* | 6.3µM* | 7.1µM* | 28µM* | /
C[C@H]1CN=C(N(C)C)N1CC1CCC(C(C)(C)C)CC1 (some centres undefined) | 41% | -1%[12.7 µM] | -7% | -13% | 5%
Cc1ccc(C)c(-n2cc(-c3ccccc3)nc2SCC(=O)Nc2ccccc2)c1 | -15% | ? | ? | ? | /
COc1ccc(-c2nn[nH]n2)cc1OC | 31% | -41% | ? | -13% | /
O=C(Nc1ccc(F)c(Cl)c1)N1CCC(CN2CCOCC2)CC1 | 14% | -6%[59 µM] | 6% | -16% | /
C=CCN1C(c2cccc(C(F)(F)F)c2)=CS/C1=C(/C#N)c1nnc(N2CCOCC2)n1-c1ccccc1 | 0% | 79µM* | 50µM* | 50µM* | -15%
CC1CCN(C(=O)c2[nH]cnc2C(=O)NCC(=O)OCc2ccccc2)CC1 | 4% | ? | -35% | -25% | -12%
N=c1ccn2c(n1)O[C@H]1[C@@H](O)[C@@H](CO)O[C@H]12 | / | 27%[12.7 µM] | / | / | /
O=C(N/N=C/C=C/c1ccco1)C(O)c1ccccc1 (centres undefined) | -6% | / | / | 56µM* | /
Cc1cc(C(=O)CSc2nnnn2C)c(C)n1Cc1ccco1 | 11% | ? | 71µM* | ? | -23%
Cc1cccc(-c2nsc(SCC(=O)Nc3ccc4c(c3)OCO4)n2)c1 | 16% | -77% | 1% | -11% | 9%
CC(=O)N1CCN(S(=O)(=O)c2cccc(C(=O)N(Cc3ccccc3)c3cccc(C)c3)c2)CC1 | 22% | -24% | -22% | -10% | 9%
C=CCn1c(O)c(N=Nc2ccccc2C)c2ccccc21 | ? | 4µM* | -37% | ? | -1%
CCOc1ccc(CN2CCN(C(=O)c3ccco3)CC2)cc1 | ? | 32µM* | -36% | 20µM* | 3%
O=C(CC(NCc1ccccn1)C(=O)O)Nc1ccccc1Cl (centres undefined) | 59% | 7% | 2.8µM* | 20µM* | 20µM*
O=[N+]([O-])c1cc(/C=N/O)ccc1Oc1cccc(Cl)c1 | -3% | -8%[59 µM] | ? | ? | -22%
c1coc(C2OCC3(CO2)COC(c2ccco2)OC3)c1 (centres undefined) | 18% | 5% | -2% | -21% | /
CCOc1ccc(-c2nc(CCl)cs2)cc1OC | 70% | 45µM* | ? | 7%[57.1 µM] | 7%[11.4 µM]
